Bioassay records deposited in PubChem by National Center for Advancing Translational Sciences (NCATS).
Most compounds without a hit are left out; they make up all but 11% or so of the library.
HP1b chromo inh: inhibitors of HP1-beta chromodomain binding to methylated histone tails | AlphaScreen HP1-beta / biotin-H3K9me3 peptide binding | Potency, µM (highest dose often 114 µM), without a hit: top-dose activity change, negative = inhibition, hits mostly inhibitors | P83916 | 0.56% of 390,000 active | AID 540317; further: nearly all actives have a fitted effect of over 70% in size
Target sequence (P83916 whole entry, looked up): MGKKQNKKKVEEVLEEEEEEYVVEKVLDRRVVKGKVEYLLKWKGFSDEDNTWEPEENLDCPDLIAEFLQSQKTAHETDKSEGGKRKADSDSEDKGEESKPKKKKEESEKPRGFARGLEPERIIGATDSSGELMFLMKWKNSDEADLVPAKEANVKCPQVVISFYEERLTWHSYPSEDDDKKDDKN
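Compound inhibition of the preformed complex between 50 nM HP1-beta and 50 nM biotinylated H3K9me3 peptide was read by AlphaScreen. Buffer was PBS pH 7.4 with 0.01% Tween-20. Incubations ran 30 min at room temperature, with 10 ug/mL donor/acceptor beads.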
VDR inhibitor: inhibitors of human vitamin D receptor | P11473 | VDR-SRC2-3 peptide fluorescence polarization, 2 h | Potency, µM, for inactives: max response, negative = inhibition, most hits filed as inhibitors | 0.93% of 400,000 active; further: on the % scale 0 is the no-effect control and ±100 the full control effect
Target sequence (P11473 whole entry, looked up): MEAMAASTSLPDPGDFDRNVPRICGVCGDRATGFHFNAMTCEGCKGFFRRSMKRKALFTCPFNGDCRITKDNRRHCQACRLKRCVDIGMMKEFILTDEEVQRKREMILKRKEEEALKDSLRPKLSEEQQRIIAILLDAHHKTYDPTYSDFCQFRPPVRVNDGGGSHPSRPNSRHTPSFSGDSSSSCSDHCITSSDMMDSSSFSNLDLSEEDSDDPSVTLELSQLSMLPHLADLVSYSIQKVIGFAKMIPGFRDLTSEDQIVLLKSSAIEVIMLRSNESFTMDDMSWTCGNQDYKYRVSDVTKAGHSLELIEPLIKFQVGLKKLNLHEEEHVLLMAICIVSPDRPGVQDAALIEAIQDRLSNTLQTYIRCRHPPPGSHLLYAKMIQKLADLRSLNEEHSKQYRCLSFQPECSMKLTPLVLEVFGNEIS
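Compounds are added to VDR with labelled SRC2-3 coactivator peptide and held 2 h at room temperature. Inhibition of the VDR–peptide interaction is then read as a change in fluorescence polarization.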
PLK1 PBD block: PLK1 (human) polo-box domain binding inhibition; P53350; Plk1 PBD binding of FITC phosphopeptide, fluorescence polarization; Potency, µM, inactives show max response, negative = inhibition, most hits filed as inhibitors; 2.8% of 360,000 active; AID 720504; further: series mostly up to about 57 µM; on the % scale 0 is the no-effect control and ±100 the full control effect; nearly all actives have a fitted effect of over 65% in size
BAZ2B inh: inhibitors of human BAZ2B bromodomain; Potency, µM (titrated, usually from 114 µM), inactives show at the highest dose activity change, negative = inhibition, most hits filed as inhibitors; 4.4% of 360,000 active; AID 504333; Q9UIF8; AlphaScreen BAZ2B-H3K14Ac peptide displacement; further: on the % scale 0 is the no-effect control and ±100 the full control effect; nearly all actives have a fitted effect of over 60% in size
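In this displacement format the biotinylated H3(5-23) peptide acetylated at Lys14 serves as ligand at 50 nM, with BAZ2B at 50 nM in PBS pH 7.4 containing 0.01% Tween-20. Donor and acceptor beads are 10 ug/mL final.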
G9a block: G9a (human) methyltransferase inhibition; Q96KQ7; G9a H3K9 monomethylation, AlphaScreen, 2 h; Potency, µM (series often up to 102 µM), for the others: top-dose activity, negative = inhibition, hits mostly inhibitors; 8.8% of 350,000 active; AID 504332; further: on the % scale 0 is the no-effect control and ±100 the full control effect; nearly all actives have a fitted effect of over 75% in size
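Signal arises when biotinylated H3K9 peptide, once monomethylated, bridges streptavidin donor and antibody-captured acceptor beads. Enzyme at 20 nM was preincubated 15 min with test compounds; peptide 500 nM and SAM 20 uM then reacted for 2 h.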
JMJD2A Tudor: inhibitors of human JMJD2A Tudor domain | AlphaScreen JMJD2A-Tudor / H3K4me3 peptide binding | Potency, µM (titrated, usually from 114 µM), without a hit: at the highest dose activity change, negative = inhibition, most hits filed as inhibitors | AID 504339 | O75164 | 4.4% of 390,000 active; further: on the % scale 0 is the no-effect control and ±100 the full control effect; nearly all actives have a fitted effect of over 50% in size
* = called active by the depositor; ! = a repeat was not active; [ ] = remark or other dose. The call rests on the fitted dose curve; in most records, active means well fitted curve in the direction sought with a large enough effect; inconclusive means small, poorly fitted or top-dose-only effect, or another doubt; inactive means no such curve, though single readings can be large; an effect the other way counts as inactive or inconclusive. Potency means the concentration at half of the fitted maximal effect.

Results for CCN1C[C@]2(COC(=O)c3ccccc3N3C(=O)C[C@H](C)C3=O)CC[C@H](OC)[C@@]34[C@@H]5C[C@H]6[C@H](OC)[C@H]5[C@](O)(C[C@@H]6OC)[C@@](O)([C@@H](OC)[C@@H]23)[C@@H]14 ?
VDR inhibitor: -3%

Results for O=C(N/N=C/c1c(O)n(C2CCCCC2)c(=S)[nH]c1=O)c1ccccc1O ?
HP1b chromo inh: 45%; VDR inhibitor: -5%; PLK1 PBD block: inconclusive; BAZ2B inh: 79µM*; G9a block: 75%[59 µM]; JMJD2A Tudor: 7%

What do the screens show for `Nc1c(Br)cc(Br)cc1CNC1CCC(O)CC1` (centres undefined)?
HP1b chromo inh: 19%; VDR inhibitor: -12%; PLK1 PBD block: -10%; BAZ2B inh: 4%; G9a block: 7%[12.7 µM]; JMJD2A Tudor: -12%

What do the screens show for `O=C(O)/C=C\C(=O)Nc1ccc(Oc2ccc(Br)cc2)cc1`?
HP1b chromo inh: 35%; VDR inhibitor: -12%; PLK1 PBD block: -3%; BAZ2B inh: 50µM*; G9a block: inconclusive; JMJD2A Tudor: -14%

What do the screens show for `O=C(CCC(=O)N1CCOc2ccc(Cl)cc21)N1CCC2(CC1)OCCO2`?
HP1b chromo inh: 46%; VDR inhibitor: -9%; PLK1 PBD block: -3%; BAZ2B inh: 4%; JMJD2A Tudor: -12%

How did COc1ccccc1NC(=O)Oc1ccc(C(C)=O)cc1 do in these assays?
HP1b chromo inh: 47%; VDR inhibitor: -4%; PLK1 PBD block: 2%; BAZ2B inh: -6%; G9a block: 14%[0.501 µM]; JMJD2A Tudor: 1%

What do the screens show for `CCC(Sc1ccccc1)C(=O)OC1CC2CCC(C1)N2C` (centres undefined)?
VDR inhibitor: -1%; G9a block: -1%[59 µM]

How did O=C1NC(=O)N(c2ccc(Br)cc2)C(=O)/C1=C/c1ccsc1 do in these assays?
HP1b chromo inh: 27%; VDR inhibitor: 45µM*; PLK1 PBD block: 4.7µM*; BAZ2B inh: 14%; G9a block: 20µM*; JMJD2A Tudor: -22%

What do the screens show for `Cc1c(C=O)c2ccccc2n1Cc1ccccc1`?
HP1b chromo inh: 32%; VDR inhibitor: -1%; PLK1 PBD block: -10%; BAZ2B inh: -6%[57.1 µM]; JMJD2A Tudor: -17%

What do the screens show for `O=C1NC(=O)N(CCC2=CCCCC2)C(=O)/C1=C/c1ccc(O)cc1`?
HP1b chromo inh: 35%; VDR inhibitor: inconclusive; PLK1 PBD block: 2.7µM*; BAZ2B inh: 3%; G9a block: inconclusive; JMJD2A Tudor: -8%

How did COc1ccc(O)c(CN2CCCC(C(=O)c3sccc3C)C2)c1 (centres undefined) do in these assays?
HP1b chromo inh: -22%; VDR inhibitor: -20%; PLK1 PBD block: -11%; BAZ2B inh: inconclusive; G9a block: 50µM*; JMJD2A Tudor: -28%[57.1 µM]

How did CC(Cc1ccc(OCC(=O)O)cc1)NCC(O)c1cccc(Cl)c1 (centres undefined) do in these assays?
VDR inhibitor: 8%; G9a block: 21%[12.7 µM]

Results for C=CC[n+]1c(-c2ccc(C)cc2)csc1Nc1c(C)n(C)n(-c2ccccc2)c1=O ?
HP1b chromo inh: 4%; VDR inhibitor: -19%; PLK1 PBD block: -17%; BAZ2B inh: inconclusive; G9a block: 18µM*; JMJD2A Tudor: -27%

How did COc1ccc(NC(=O)c2cccn(Cc3ccc(Cl)cc3)c2=O)c(OC)c1 do in these assays?
HP1b chromo inh: 11%[57 µM]; VDR inhibitor: -2%; BAZ2B inh: 0%; G9a block: 4%[59 µM]; JMJD2A Tudor: -20%

What do the screens show for `COc1ccc(/C=C/C(=O)NC(=S)N2C[C@H]3C[C@H](C2)c2cccc(=O)n2C3)cc1OC`?
HP1b chromo inh: 22%; VDR inhibitor: -7%; PLK1 PBD block: -11%; BAZ2B inh: -31%; G9a block: 35µM*; JMJD2A Tudor: -20%

What do the screens show for `CCOc1ccc(N2C(=O)NC(=O)/C(=C/c3cnc(SC)nc3)C2=O)cc1`?
HP1b chromo inh: -38%; VDR inhibitor: 40µM*; PLK1 PBD block: 11µM*; BAZ2B inh: inconclusive; G9a block: 8.9µM*; JMJD2A Tudor: inconclusive

What do the screens show for `CN(C)CCN(Cc1ccccc1)c1ccnc(N(C)C)c1C#N`?
HP1b chromo inh: inconclusive; VDR inhibitor: 3%; PLK1 PBD block: -12%; BAZ2B inh: inconclusive; G9a block: 7.9µM*; JMJD2A Tudor: 63µM*

How did C[C@]12C=CC(=O)C=C1CC[C@@H]1[C@@H]2CC[C@@]2(C)[C@H]1CC[C@]2(C)O do in these assays?
VDR inhibitor: -2%; G9a block: 31%[59 µM]

How did CCCCn1c(=O)c(C(=O)Nc2ccccc2N)c(O)c2ccccc21 do in these assays?
HP1b chromo inh: 46%; VDR inhibitor: -17%; PLK1 PBD block: -5%; BAZ2B inh: 50µM*; JMJD2A Tudor: 2%

Results for CNCCc1c[nH]c2ccccc12 ?
HP1b chromo inh: 29%; VDR inhibitor: -9%; PLK1 PBD block: 0%; BAZ2B inh: -21%; G9a block: 28µM*; JMJD2A Tudor: -17%

What do the screens show for `COc1cc(/C=N/NC(=O)CN2CC(c3ccccc3)CC2=O)ccc1OC(=O)N(C)C` (centres undefined)?
HP1b chromo inh: 15%; VDR inhibitor: 22%; PLK1 PBD block: -11%; BAZ2B inh: 1%; G9a block: -5%; JMJD2A Tudor: -18%

How did O=C(N/N=C/c1c(O)n(CCc2ccccc2)c(=O)[nH]c1=O)c1ccccc1 do in these assays?
HP1b chromo inh: 39%; VDR inhibitor: -14%; PLK1 PBD block: -4%; BAZ2B inh: 79µM*; JMJD2A Tudor: -35%

What do the screens show for `CCOc1ccccc1N=C1SCCCN1C`?
HP1b chromo inh: 31%; VDR inhibitor: 12%; PLK1 PBD block: 0%; BAZ2B inh: 3%; G9a block: 5µM*; JMJD2A Tudor: 79µM*

What do the screens show for `N#C/C(=C\c1ccc(O)cc1)C(=O)O`?
HP1b chromo inh: 28%; VDR inhibitor: 13%; PLK1 PBD block: -7%; JMJD2A Tudor: -17%

Results for CCN1C[C@@]2(COC)CCC(OC)[C@]34C5C[C@]6(O)[C@@H](OC)C[C@](OC(C)=O)(C([C@H](OC)C23)[C@H]14)C5[C@H]6OC(=O)c1ccc(OC)cc1 (some centres undefined) ?
VDR inhibitor: 11%

What do the screens show for `Clc1ccc(C(Cn2ccnc2)OCc2csc3c(Cl)cccc23)c(Cl)c1` (centres undefined)?
HP1b chromo inh: 7%; VDR inhibitor: 0%; PLK1 PBD block: 2%; BAZ2B inh: 10µM*; G9a block: 13µM*; JMJD2A Tudor: 28µM*

What do the screens show for `C[N+](C)(C)CCCl`?
VDR inhibitor: -5%

Results for CN[C@@H](Cc1c[nH]c2ccccc12)C(=O)O ?
VDR inhibitor: -2%

Results for COc1ccc2[nH]cc(CCN(C)C)c2c1 ?
HP1b chromo inh: 9%; VDR inhibitor: -2%; PLK1 PBD block: 3%; BAZ2B inh: 21%; G9a block: 56µM*!; JMJD2A Tudor: -12%

How did O=C(CS(=O)C(c1ccccc1)c1ccccc1)NO (centres undefined) do in these assays?
VDR inhibitor: -10%; G9a block: 3%[12.7 µM]

What do the screens show for `NP(=O)(Nc1ccccc1)Nc1ccccc1`?
HP1b chromo inh: 6%[57 µM]; VDR inhibitor: 17%; PLK1 PBD block: -2%; JMJD2A Tudor: -17%
